In PubChem BioAssay AID504697 (The Scripps Research Institute Molecular Screening Center, 2011) one finds EC50 data, which are given here for 36 compounds.

A number with no mark means an inactive call. The source made the active and inactive calls.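 How the source made its calls: active means EC50 at or below 10 µM; inactive means EC50 above 10 µM.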 Where only a bound is given, the exact number is not on record here.

This test can be described thus: fluorescence interference artefacts, compound only, dose response, artefact control for cardiac thin filament activator project, biochemical, no RTF in test wells (AID 504697).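 Further: emission near 535 nm under roughly 485 nm excitation as for IANBD.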 Particulars: compound-only fluorescence in RTF assay buffer with Ca2+ (no RTF in test wells), artifact counterscreen.
What is called EC50 is the concentration needed to bring the measured effect to its halfway point. Regarding `COc1ccc2nc(C)c3cc(C)oc3c2c1`, the EC50 is greater than 71.4 µM.

Turning to `CCOC(=O)/C(=C\c1c[nH]c2ccccc12)NC(C)=O`, the EC50 is greater than 71.4 µM.

Turning to `Cc1cccc(/C=N/NC(=O)C(C)Nc2cccc3ccccc23)n1` (stereo unspecified), the EC50 was 26.9 µM.

As for `O=[n+]1c2c(n([O-])c3cc(F)c(N4CCCC4)cc31)CCC2`, the EC50 is 9.61 µM (active).

As to `CCN1C(=O)/C(=C/N2CCc3ccccc32)SC1=S`, the EC50 was 10.1 µM.

Consider `COc1c(O)cccc1-c1nnn(CCC(=O)OCC(=O)c2ccccc2)n1`, for which the EC50 was greater than 71.5 µM.

For `COc1ccccc1/C=C/C=C1\Oc2c(ccc(O)c2CN2CCN(CCO)CC2)C1=O`, the concentration for a half-maximal effect (EC50) is 3.63 µM (active).

For `CCCNC(=O)Cn1c(=O)/c(=C\c2ccc(-c3ccc([N+](=O)[O-])cc3)o2)s/c1=C\C(=O)C(C)(C)C`, the EC50 was 0.335 µM (active).

Turning to `CN1CCS/C1=C/C=C1\SC(=S)N(CC(=O)O)C1=O`, the EC50 is 2.28 µM (active).

As to `C=CCn1c(C)c(/C=C/c2cc[n+](C)cc2)c2ccccc21`, the EC50 is 4.64 µM (active).

On to `Cn1nc(-c2ccccc2)c(C(=O)Nc2ccc(C(F)(F)F)cc2)c1Cl`, for which the EC50 is greater than 71.5 µM.

For `CCc1ccc2c(COC(=O)CNS(=O)(=O)c3ccc(NC(C)=O)cc3)cc(=O)oc2c1`, the EC50 is greater than 71.5 µM.

With `COC(=O)c1ccc(S(=O)(=O)N2CCC(O)CC2)n1C`, the EC50 is greater than 71.4 µM.

For the compound `Cc1ccc(NC(=O)COc2ccc(/C=N/NC(=O)CSCc3ccccc3)cc2)cc1`, the EC50 is greater than 71.5 µM.

In the case of `Cn1nc(NC(=O)C2CCC2C(=O)O)c2c(F)cccc21` (stereo unspecified), the EC50 was greater than 71.5 µM.

As for `COc1ccc(/C=N/NC(=O)c2cccnc2)cc1CN1CCOCC1`, the EC50 is greater than 71.5 µM.

As for `C[C@@H](C(=O)N1CCNCC1)n1cc(CCCN=C(N)N)nn1`, the EC50 was greater than 71.5 µM.

Consider `CCn1nc(-c2ccccc2)c2nc3ccccc3nc21`, for which the EC50 is 10.3 µM.

As for `N#Cc1ccc(S(=O)(=O)NC2CCCCNC2=O)cc1` (stereo unspecified), the EC50 was greater than 71.4 µM.

As to `O=[N+]([O-])c1ccc(NN=Cc2cccc3ccccc23)nc1`, the EC50 was 62.7 µM.

On to `COc1ccc(C(=O)Nc2cc(C(C)=O)c(/C=C/N(C)C)oc2=O)cc1`, for which the EC50 is 29.5 µM.

With `CC1(C)CCN2CCC(C)(C)c3c(O)ccc1c32`, the EC50 is 5.84 µM (active).

On to `CCN1C(=O)/C(=C/C=C2/SCCN2C)SC1=S`, for which the EC50 is 2.63 µM (active).

Regarding `CN(C)CCN(C)Cc1c2ccccc2c(CN(C)CCN(C)C)c2ccccc12`, the EC50 is greater than 71.5 µM.

Consider `CC(C)Sc1nc2ccc(Br)cc2[nH]1`, for which the EC50 is greater than 71.4 µM.

Consider `O=C(Nc1ccc(C(=O)N2CCOCC2)cc1)Nc1cccc(Cl)c1`, for which the EC50 is greater than 71.5 µM.

For `N#CC1=C(N)Oc2ccc3ccc(O)cc3c2C1c1ccsc1` (stereo unspecified), the EC50 was 65.8 µM.

Take `CCOC(=O)c1sc(-c2ccc(F)cc2)cc1NC(=O)Nc1ccccc1OC`: the EC50 is greater than 71.4 µM.

Take `O=c1[nH][nH]c(C(F)(F)F)c1C=NCc1ccccc1Cl`: the EC50 was greater than 71.4 µM.

Take `CC(=O)Oc1ccc(N2C(=O)C3C(C2=O)C(C(=O)c2ccc(Cl)cc2)N2CCCC32)cc1` (stereo unspecified): the EC50 was 58.7 µM.

Regarding `COc1ccc(C(=O)/C=C/c2cn(CC(O)CN3CCN(C)CC3)c3ccccc23)cc1OC` (stereo unspecified), the EC50 was 25.7 µM.

Take `Cc1ccc(N=Nc2c(O)n(CN3CCOCC3)c3ccccc23)cc1`: the EC50 is greater than 71.5 µM.

As for `COc1ccc(/C=C2/SC(c3ccc(C)cc3)=NC2=O)cc1OC`, the EC50 was 1.43 µM (active).

Consider `O=C(COC(=O)c1ccc(O)cc1)Nc1ccc2c(c1)OCCO2`, for which the EC50 was greater than 71.5 µM.

With `CNC(=O)N(O)C1N(C)C(=O)N(CC(=O)OC)C1(C)C` (stereo unspecified), the EC50 is greater than 71.5 µM.

Turning to `O=C(CO/N=C/c1ccccc1OC(F)F)NCc1cccs1`, the EC50 is greater than 71.5 µM.
